Measured values as given in PubChem BioAssay AID1845226 (National Center for Advancing Translational Sciences (NCATS), 2023).
Records with an inconclusive call do not appear. Values without a mark were called inactive. Active and inactive are the calls of the source. Calls follow the shape of the dose curve; as a rule, active = well fitted inhibition curve with a large enough effect; inconclusive = small, poorly fitted or top-dose-only effect; inactive = no such curve, though single readings can be large or run the other way.

assay: Confirmatory fluorescence-based thiol-reactive (MSTI) qHTS assay for identification of artifact compounds; conditions: MSTI thiol-reactivity probe, 1 h; series mostly up to 39.2 µM; activity change, negative = inhibition: at the top concentration
Method in brief: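 Thiol reactivity read as MSTI fluorescence (Ex/Em 525/598 nm) after 1 h at room temperature in PBS pH 7.4 with 2% DMSO, MSTI 4 uM. Data normalised to Acetyl-MSTI and MSTI control wells, 4-parameter Hill fit.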
Potency is read from the fitted curve at half-maximal effect.

For `CCOc1ccccc1NC(=O)CSc1nc2c(oc3ccccc32)c(=O)n1-c1ccc(F)cc1`, which “activity change, negative = inhibition” value is on record?
Its value is 96.4%.

With `CC(C)=CCC/C(C)=C/C=O` as the compound, how does the “activity change, negative = inhibition” value read?
The value was -2.35% [at 78.4 µM].

For `O=C1CCC(=O)N1CO`, which “activity change, negative = inhibition” value is on record?
The value was -16.4%.

For `COc1ccc(C(=O)O)cc1Nc1nc2ccc(C)cc2n2cnnc12`, which “activity change, negative = inhibition” value is on record?
Its value is 25.2%.

With `CCOC(=O)c1c(C)c(C(=O)NCc2ccc(Cl)cc2)c(C)n1CC` as the compound, how does the “activity change, negative = inhibition” value read?
Its value is 111%.

With `Cc1ccc(CN(Cc2ccco2)C(=O)COc2ccc(Cl)cc2Cl)cc1` as the compound, how does the “activity change, negative = inhibition” value read?
Its value is 35.2%.

With `Cc1ccc(S(=O)(=O)Nc2ccc(F)cc2C(=O)Nc2nc(-c3ccccc3)cs2)cc1` as the compound, how does the “activity change, negative = inhibition” value read?
The value was 197%.

For `COc1ccc(NC(=O)CSc2nc(-c3ccccc3)nc3c2Cc2c(CO)cnc(C)c2O3)cc1Cl`, which “activity change, negative = inhibition” value is on record?
Its value is 14.9%.

Which “activity change, negative = inhibition” value does the source give for `COc1cc(NC(=O)c2ccc(C)cc2)ccc1NC(=O)c1cc2ccccc2o1` here?
Its value is 49.2%.

Which Potency does the source give for `Cc1ccc(NC(=O)CC2Nc3cccc4cccc(c34)NC2=O)cc1` (configuration not stated) here?
Its Potency is 1540 nM (active).

With `O=S(=O)(Nc1ccc(S(=O)(=O)Nc2nccs2)cc1)c1ccc2ccccc2c1` as the compound, how does the “activity change, negative = inhibition” value read?
Its value is 160%.

Which “activity change, negative = inhibition” value does the source give for `C=Cc1ccc(Cn2c(C)c(CNCc3cccc(Br)c3)c(C(=O)O)c2C)cc1` here?
The value was -1.73%.

For `COc1ccc(-c2cc(C(F)(F)F)n3nc(-c4ccc(Cl)cc4)cc3n2)cc1OC`, which “activity change, negative = inhibition” value is on record?
The value was 214%.

Which “activity change, negative = inhibition” value does the source give for `OCC1=C[C@@H](O)[C@@H]2C=CO[C@@H](OC3O[C@H](CO)[C@@H](O)[C@H](O)[C@H]3O)[C@H]12` (some centres not stated) here?
The value was 12.5%.

For `CCOc1ccc(CNC(=O)c2cnc(SC)nc2CC)cc1`, which “activity change, negative = inhibition” value is on record?
The value was 49.6%.

For `Cc1ccc(-c2nnc(Nc3cccc(O)c3)c3ccccc23)cc1S(=O)(=O)N1CCN(C)CC1`, which “activity change, negative = inhibition” value is on record?
Its value is 36.6%.

Which “activity change, negative = inhibition” value does the source give for `COc1ccc(/C=C/c2cc(O)cc(O[C@H]3OC(CO)C(O)C(O)C3O)c2)cc1` (some centres not stated) here?
The value was 11.9%.
